From ChEMBL document CHEMBL5724796, “Tm Shift (DSF) assay results for EUbOPEN Chemogenomics Library” (2024)
Values joined by “and” are separate entries in the source; they are usually repeats but may differ in a detail not shown here. Equal entries are not always repeated. Residues, ends and D or L forms follow the SMILES beside them. *: point of attachment. Cbz = O=C(OCc1ccccc1)*

How the values were obtained:
Conditions in all cases: Compound concentration 20.0 uM
[1] = molecular target: Tyrosine-protein kinase ABL1 (Homo sapiens) (UniProt P00519)
[2] = molecular target: Bromodomain-containing protein 4 (Homo sapiens) (UniProt O60885)
[3] = molecular target: Cyclin-dependent kinase 2 (Homo sapiens) (UniProt P24941)
[4] = molecular target: Casein kinase I isoform delta (Homo sapiens) (UniProt P48730)
[5] = molecular target: Glycogen synthase kinase-3 beta (Homo sapiens) (UniProt P49841)
[6] = molecular target: Mitogen-activated protein kinase 1 (Homo sapiens) (UniProt P28482)
[7] = molecular target: T1, Aurora kinase A (Homo sapiens) (UniProt O14965)
T1 sequence (whole entry): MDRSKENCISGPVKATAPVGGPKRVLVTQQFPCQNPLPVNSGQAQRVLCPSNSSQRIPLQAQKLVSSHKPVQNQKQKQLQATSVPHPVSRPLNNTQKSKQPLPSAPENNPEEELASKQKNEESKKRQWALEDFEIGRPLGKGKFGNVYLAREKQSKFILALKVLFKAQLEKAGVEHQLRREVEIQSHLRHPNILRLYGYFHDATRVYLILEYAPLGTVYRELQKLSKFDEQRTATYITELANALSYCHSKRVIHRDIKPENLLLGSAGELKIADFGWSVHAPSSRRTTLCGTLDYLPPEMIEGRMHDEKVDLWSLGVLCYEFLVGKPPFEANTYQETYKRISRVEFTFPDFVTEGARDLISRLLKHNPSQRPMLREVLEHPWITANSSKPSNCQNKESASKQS

[8] = molecular target: T2, Transcription intermediary factor 1-alpha (Homo sapiens) (UniProt O15164)
T2 sequence (whole entry): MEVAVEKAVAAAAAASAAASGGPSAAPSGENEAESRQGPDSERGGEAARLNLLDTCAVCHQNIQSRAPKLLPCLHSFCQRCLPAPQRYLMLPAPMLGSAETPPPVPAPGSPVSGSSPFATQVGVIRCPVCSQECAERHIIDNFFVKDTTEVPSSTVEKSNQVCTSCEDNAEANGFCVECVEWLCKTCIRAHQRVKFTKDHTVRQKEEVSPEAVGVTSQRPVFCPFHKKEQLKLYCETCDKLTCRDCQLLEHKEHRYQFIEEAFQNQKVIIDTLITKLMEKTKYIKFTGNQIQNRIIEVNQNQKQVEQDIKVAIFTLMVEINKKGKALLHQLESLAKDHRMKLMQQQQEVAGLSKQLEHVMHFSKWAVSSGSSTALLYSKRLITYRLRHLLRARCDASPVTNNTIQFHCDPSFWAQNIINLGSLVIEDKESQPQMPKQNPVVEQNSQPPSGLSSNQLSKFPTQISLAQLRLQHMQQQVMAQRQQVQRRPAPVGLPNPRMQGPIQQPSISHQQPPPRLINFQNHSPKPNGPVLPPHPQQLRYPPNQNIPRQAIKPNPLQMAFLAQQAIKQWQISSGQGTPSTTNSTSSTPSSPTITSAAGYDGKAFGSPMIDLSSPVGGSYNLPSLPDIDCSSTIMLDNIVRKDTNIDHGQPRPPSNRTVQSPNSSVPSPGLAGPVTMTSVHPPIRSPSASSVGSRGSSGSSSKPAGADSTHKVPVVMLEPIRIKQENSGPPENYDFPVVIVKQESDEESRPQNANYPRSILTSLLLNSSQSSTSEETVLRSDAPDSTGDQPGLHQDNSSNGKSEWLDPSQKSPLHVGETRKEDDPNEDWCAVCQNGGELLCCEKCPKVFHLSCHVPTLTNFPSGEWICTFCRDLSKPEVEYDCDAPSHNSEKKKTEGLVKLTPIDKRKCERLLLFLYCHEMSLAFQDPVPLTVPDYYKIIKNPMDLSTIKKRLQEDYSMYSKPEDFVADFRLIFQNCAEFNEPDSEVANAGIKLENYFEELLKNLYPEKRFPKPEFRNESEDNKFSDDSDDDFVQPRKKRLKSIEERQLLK

Sequence of Glycogen synthase kinase-3 beta (Homo sapiens) (P49841 whole entry, looked up): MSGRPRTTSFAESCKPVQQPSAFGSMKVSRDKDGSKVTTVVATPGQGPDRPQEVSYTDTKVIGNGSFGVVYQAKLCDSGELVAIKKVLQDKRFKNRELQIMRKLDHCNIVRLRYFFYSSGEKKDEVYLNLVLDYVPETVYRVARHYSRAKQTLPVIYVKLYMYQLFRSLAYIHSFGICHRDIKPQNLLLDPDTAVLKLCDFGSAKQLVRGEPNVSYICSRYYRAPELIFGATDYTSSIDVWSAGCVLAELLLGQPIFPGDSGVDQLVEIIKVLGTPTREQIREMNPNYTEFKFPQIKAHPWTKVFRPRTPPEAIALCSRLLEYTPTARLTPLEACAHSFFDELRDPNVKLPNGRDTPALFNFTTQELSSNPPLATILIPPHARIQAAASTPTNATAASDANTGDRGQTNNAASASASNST
Sequence of Casein kinase I isoform delta (Homo sapiens) (P48730 whole entry, looked up, canonical isoform): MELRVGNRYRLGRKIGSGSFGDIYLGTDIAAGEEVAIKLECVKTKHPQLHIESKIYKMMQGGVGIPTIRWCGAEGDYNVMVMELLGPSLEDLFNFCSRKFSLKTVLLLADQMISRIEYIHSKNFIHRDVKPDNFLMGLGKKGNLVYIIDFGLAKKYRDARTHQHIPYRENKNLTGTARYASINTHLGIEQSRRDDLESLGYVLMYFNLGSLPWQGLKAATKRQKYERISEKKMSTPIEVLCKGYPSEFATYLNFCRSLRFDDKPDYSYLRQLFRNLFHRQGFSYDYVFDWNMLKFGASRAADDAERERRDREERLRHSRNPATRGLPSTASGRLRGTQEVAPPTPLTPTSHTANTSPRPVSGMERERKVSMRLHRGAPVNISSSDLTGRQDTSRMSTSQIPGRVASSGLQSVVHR
Sequence of Tyrosine-protein kinase ABL1 (Homo sapiens) (P00519 whole entry): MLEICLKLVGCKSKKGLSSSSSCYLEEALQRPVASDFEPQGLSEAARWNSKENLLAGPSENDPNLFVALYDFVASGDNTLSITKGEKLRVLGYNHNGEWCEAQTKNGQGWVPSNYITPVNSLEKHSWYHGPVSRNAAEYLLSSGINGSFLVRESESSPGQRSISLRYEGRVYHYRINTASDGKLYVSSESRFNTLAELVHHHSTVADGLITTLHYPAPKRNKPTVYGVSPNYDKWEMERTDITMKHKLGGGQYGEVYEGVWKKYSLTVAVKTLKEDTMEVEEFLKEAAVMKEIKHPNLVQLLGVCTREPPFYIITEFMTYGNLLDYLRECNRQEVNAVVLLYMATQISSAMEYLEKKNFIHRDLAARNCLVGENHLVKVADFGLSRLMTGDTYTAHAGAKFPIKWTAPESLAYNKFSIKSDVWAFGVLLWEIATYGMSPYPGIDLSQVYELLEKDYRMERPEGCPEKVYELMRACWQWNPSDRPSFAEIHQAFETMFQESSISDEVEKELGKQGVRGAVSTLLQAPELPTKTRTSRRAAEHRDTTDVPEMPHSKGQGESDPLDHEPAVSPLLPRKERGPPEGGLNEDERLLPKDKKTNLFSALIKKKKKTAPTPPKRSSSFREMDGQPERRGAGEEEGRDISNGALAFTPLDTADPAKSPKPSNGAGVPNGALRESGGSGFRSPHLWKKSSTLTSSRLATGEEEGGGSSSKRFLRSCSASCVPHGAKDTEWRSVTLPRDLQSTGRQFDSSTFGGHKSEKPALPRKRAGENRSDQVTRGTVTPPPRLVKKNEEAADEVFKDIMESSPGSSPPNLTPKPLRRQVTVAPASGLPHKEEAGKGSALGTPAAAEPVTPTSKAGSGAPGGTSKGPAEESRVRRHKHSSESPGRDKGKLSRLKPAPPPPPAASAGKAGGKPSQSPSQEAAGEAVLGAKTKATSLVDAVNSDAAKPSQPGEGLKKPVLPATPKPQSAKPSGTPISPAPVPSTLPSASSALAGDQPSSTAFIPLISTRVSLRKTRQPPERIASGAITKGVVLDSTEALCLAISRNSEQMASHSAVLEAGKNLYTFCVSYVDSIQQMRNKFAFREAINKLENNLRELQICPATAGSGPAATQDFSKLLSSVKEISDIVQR
Sequence of Mitogen-activated protein kinase 1 (Homo sapiens) (P28482 whole entry): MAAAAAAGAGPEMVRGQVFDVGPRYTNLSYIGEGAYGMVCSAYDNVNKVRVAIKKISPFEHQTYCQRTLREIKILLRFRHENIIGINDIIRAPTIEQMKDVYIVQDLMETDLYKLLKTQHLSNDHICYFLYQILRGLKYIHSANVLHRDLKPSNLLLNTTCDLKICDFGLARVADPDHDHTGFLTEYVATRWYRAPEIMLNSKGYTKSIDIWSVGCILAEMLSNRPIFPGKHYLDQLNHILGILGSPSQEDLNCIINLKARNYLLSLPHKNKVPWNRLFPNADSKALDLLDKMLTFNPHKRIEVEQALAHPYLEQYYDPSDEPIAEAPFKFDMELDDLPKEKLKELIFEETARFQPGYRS

Row | SMILES | ΔTm [1] | ΔTm [2] | ΔTm [3] | ΔTm [4] | ΔTm [5] [°C] | ΔTm [6] [°C] | ΔTm [7] | ΔTm [8]
1 | Nc1ccc(-c2cccs2)cc1NC(=O)c1ccc(NC=O)cc1 | 0.87 °C | 2.75 °C | 1.18 °C | -0.53 °C | -0.36 | 0.54 | 0.14 °C | 1.27 °C
2 | COc1ccc(-n2c(SCCCN3C(=O)c4cccc5cccc(c45)C3=O)nnc2-c2ccncc2)cc1 | 0.68 °C | -3.3 °C | -0.02 °C | 0.26 °C | -0.45 | 0.07 | -1.38 °C | 0.1 °C
3 | CNCCCN1c2ccccc2CCc2ccccc21 | 0.08 °C | -2.59 °C | -0.16 °C | -0.01 °C | -1.29 | 0.06 | -1.87 °C | 0.96 °C
4 | CCCC1O[C@@H]2C[C@H]3[C@@H]4CCC5=CC(=O)C=C[C@]5(C)[C@H]4[C@@H](O)C[C@]3(C)[C@]2(C(=O)CO)O1 (stereo partly drawn) | 0.48 °C | -1.67 °C | 0.01 °C | -0.03 °C | -0.4 | -0.27 | -0.16 °C | -0.81 °C
5 | O=C1CCc2cc(OCCCCc3nnnn3C3CCCCC3)ccc2N1 | 0.01 °C | -0.81 °C | -0.24 °C | -0.48 °C | -0.04 | 0.01 | -1.24 °C | -0.24 °C
6 | FC(F)(F)Oc1ccc(Oc2ccnc(N3CCC(NC(=S)Nc4cccnc4)CC3)c2Cl)c(Cl)c1 | 0 °C and -0.06 °C | -3.17 °C and -5.35 °C | -0.35 °C and 0.35 °C | -2.73 °C and 0.27 °C | – | – | 0.16 °C and -1.29 °C | 1.66 °C and 0 °C
7 | CCCN(CCC)c1ccc(C=O)cc1Br | 0.01 °C | -2.88 °C | -0.15 °C | -0.24 °C | -0.05 | 0.17 | -2.25 °C | -0.42 °C
8 | COc1cc2c(cc1-c1c(C)noc1C)[nH]c1nc(C)nc(Nc3cc(C4CC4)nn3C)c12 | 0.79 °C | 14.9 °C | -0.63 °C | -0.39 °C | 0.26 | 0.59 | -0.72 °C | 0.66 °C
9 | COc1cc2/c(=N/c3ccc(Br)cc3F)nc[nH]c2cc1OCC1CCN(C)CC1 | – | -0.83 °C | 0.52 °C | 1.25 °C | -0.61 | 0.07 | – | -1.14 °C
10 | O=CC1CCCN1C(=O)C1CCCN1C(=O)OCc1ccccc1 (stereo not drawn) (Cbz-Pro-Pro-aldehyde; configuration not given here) | 0.3 °C | -1.06 °C | -0.15 °C | 0.22 °C | -0.2 | 0.12 | -0.83 °C | -0.47 °C
11 | CN1Cc2c(Cl)cc(Cl)cc2[C@H](c2cccc(S(=O)(=O)NCCOCCOCCNC(=O)NCCCCNC(=O)NCCOCCOCCNS(=O)(=O)c3cccc([C@@H]4CN(C)Cc5c(Cl)cc(Cl)cc54)c3)c2)C1 | -0.4 °C | -2.19 °C | -0.62 °C | -0.55 °C | -1.54 | 0 | -2.14 °C | -0.19 °C
12 | COc1cc(Oc2ccnc3cc(OC)c(OC)cc23)ccc1NC(=O)NC(C)c1nccs1 (stereo not drawn) | 9.54 °C | -3.36 °C | – | 0.28 °C | -1.46 | -9.78 | -0.11 °C | -0.38 °C
13 | O=C(C1CC1)N1CCN(Cn2sc3ccccc3c2=O)CC1 | -7.31 °C | -4.76 °C | -3.3 °C | -0.26 °C | 0 | -4.19 | -1.92 °C | 0 °C
14 | CS(=O)(=O)c1ccc(Oc2cc(F)cc(C#N)c2)c2c1[C@H](O)C(F)(F)C2 | 0.43 °C | -2.67 °C | 0.56 °C | -0.1 °C | 0.06 | 0.15 | -1.44 °C | 0.31 °C
15 | COc1cc(Nc2ncc(F)c(Nc3ccc4c(n3)NC(=O)C(C)(C)O4)n2)cc(OC)c1OC | 4.14 °C | -1.7 °C | 0.13 °C | -0.37 °C | 2.52 | -3.17 | – | -0.42 °C
16 | CC(C)c1c(-c2ccccc2)[nH]c2c(C#N)cnn2c1=O | 0.72 °C | -2.81 °C | 0.4 °C | -0.22 °C | -0.15 | 0.17 | -1.64 °C | -0.06 °C
17 | CC1=NN(c2ccc(C(=O)O)cc2)C(=O)/C1=C/c1ccc(-c2cc(C)c(C)cc2[N+](=O)[O-])o1 | 3.73 °C | -0.48 °C | 0.29 °C | 0.15 °C | 0.03 | 0.41 | -0.94 °C | -1.19 °C
18 | O=C(NC1CCC1)c1ccc2nc(-c3cccc(NS(=O)(=O)NCCN4CCCCC4)c3)cn2c1 | 0.57 °C | -2.44 °C | 0.18 °C | -0.21 °C | -0.29 | 0.15 | -2.15 °C | 0.09 °C
19 | O=C(CCl)Nc1ccc(S(=O)(=O)c2ccc(NC(=O)CCl)cc2)cc1 | 1.36 °C | -1.5 °C | 0 °C | 0.55 °C | 0.48 | -1.61 | -0.12 °C | 0.36 °C
20 | Cc1cc(C(=O)CN2CCC(O)CC2)c(C)n1-c1ccc(C#N)cc1 | 0.11 °C | -2.81 °C | -0.05 °C | -0.34 °C | -0.73 | 0.01 | -2.48 °C | -1.8 °C
21 | C[C@H](NC(=O)[C@H](Cc1ccccc1)NC(=O)OCc1ccccc1)C(=O)CF | 0.31 °C | -2.33 °C | 0.15 °C | 0.19 °C | -0.61 | -0.19 | -0.86 °C | -1.01 °C
22 | CCNC(=O)/C=C/c1cccc(Br)c1 | 0.39 °C | -0.78 °C | 0.01 °C | -0.27 °C | -0.4 | -0.04 | -2.22 °C | -0.12 °C
23 | CC(C)C[C@@H](C=O)NC(=O)[C@@H](NS(=O)(=O)c1ccc(F)cc1)C(C)C | -0.01 °C | -1.83 °C | -0.11 °C | 0.22 °C | -0.13 | 0.01 | -1.2 °C | -1.15 °C
